Source: PubChem BioAssay
Calls of active or inactive are those of the source.

How the values were obtained:
[1] = system: Human papillomavirus type 1a protein E7 (residues 44-93); experiment: HPV1a E7 fragment binders on microarrays, primary screen, biochemical, small-molecule microarray, residues 44-93, 635 nm fluorescence (AID 1108); settings: small-molecule microarray binding, fluorescence 635 nm; higher = more signal;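 also: E7 fragment applied at 1 µg/mL in TBST for 1 h at 4 C; score combines spot fluorescence with its signal to noise ratio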
[2] = modulators of HCV replicon luciferase signal, primary screen, HCV replication inhibitor project, Huh7 cells, luciferase reporter (AID 1109); settings: 48 h, higher = more signal;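 also: huh7 hepatoma cells harbouring a luciferase neomycin HCV replicon reporter; luciferase luminescence as measure of HCV replicon replication; test concentration not given here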
[3] = biological target: Left-right determination factor 2 (Homo sapiens) (UniProt O00292); experiment: LEFTY2 binders on small-molecule microarrays, primary screen, biochemical, small-molecule microarray, 635 nm fluorescence scan (AID 1110); settings: LEFTY2 binding, higher = more signal
Sequence of Left-right determination factor 2 (Homo sapiens) (O00292 whole entry, looked up): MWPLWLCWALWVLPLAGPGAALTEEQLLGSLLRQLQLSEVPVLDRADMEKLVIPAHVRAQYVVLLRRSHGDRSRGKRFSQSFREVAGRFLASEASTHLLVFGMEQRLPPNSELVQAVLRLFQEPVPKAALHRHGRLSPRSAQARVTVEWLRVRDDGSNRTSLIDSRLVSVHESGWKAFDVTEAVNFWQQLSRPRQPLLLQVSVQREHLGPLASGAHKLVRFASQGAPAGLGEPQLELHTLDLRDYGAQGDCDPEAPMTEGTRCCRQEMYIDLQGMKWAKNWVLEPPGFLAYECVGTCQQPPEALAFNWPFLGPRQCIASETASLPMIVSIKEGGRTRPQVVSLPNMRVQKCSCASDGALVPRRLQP

[4] = biological target: Calmodulin-1 (Homo sapiens) (UniProt P0DP23); experiment: CALM1 binders on microarrays, EGTA buffer, profiling panel, biochemical, small-molecule microarray, Cy5-labelled CALM1 (AID 1111); settings: Cy5-CALM1 binding fluorescence, higher = more signal;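 also: labelled calmodulin applied in Tris saline Tween buffer holding calcium plus EGTA and DTT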
[5] = biological target: Calmodulin-1 (Homo sapiens) (UniProt P0DP23); experiment: calcium-bound CALM1 binders on microarrays, profiling panel, artefact control for SMM control-protein annotation, biochemical, small-molecule microarray, Cy5-labelled CALM1, plus calcium (AID 1112); settings: Cy5-CALM1 binding fluorescence, higher = more signal;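 also: score merges spot fluorescence with signal to noise from triplicate slides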
[6] = small-molecule microarray binders of probe aWnt5a, primary screen, biochemical, biotinylated probe, 635/667 nm fluorescence (AID 1113); settings: higher = more signal;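 also: score merges 667 nm fluorescence intensity with signal-to-noise per printed feature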
[7] = small-molecule microarray binders of probe aShh, primary screen, biochemical, biotinylated probe, 635/667 nm fluorescence (AID 1114); settings: higher = more signal;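 also: probe is biotin-labelled aShh protein from a stem cell growth factor screen; measures binding of labelled protein to compounds printed on the slide; score merges feature fluorescence at 667 nm with signal-to-noise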
[8] = small-molecule microarray binders of probe aNog, primary screen, biochemical, biotinylated probe, 635/667 nm fluorescence (AID 1115); settings: higher = more signal;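 also: probe is biotinylated aNog protein used at 0.15 µg/mL for 1 h at 4 C; z-score combines 667 nm fluorescence of each spot with its signal to noise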
[9] = biological target: Torsin-1A-interacting protein 1 (Homo sapiens) (UniProt Q5JTV8); experiment: LAP1 binders from COS7 cell lysate, primary screen, small-molecule microarray, 635/667 nm fluorescence (AID 1116); settings: COS7-hLAP1 lysate binding, 635 nm fluorescence, higher = more signal
Sequence of Torsin-1A-interacting protein 1 (Homo sapiens) (Q5JTV8 whole entry, looked up): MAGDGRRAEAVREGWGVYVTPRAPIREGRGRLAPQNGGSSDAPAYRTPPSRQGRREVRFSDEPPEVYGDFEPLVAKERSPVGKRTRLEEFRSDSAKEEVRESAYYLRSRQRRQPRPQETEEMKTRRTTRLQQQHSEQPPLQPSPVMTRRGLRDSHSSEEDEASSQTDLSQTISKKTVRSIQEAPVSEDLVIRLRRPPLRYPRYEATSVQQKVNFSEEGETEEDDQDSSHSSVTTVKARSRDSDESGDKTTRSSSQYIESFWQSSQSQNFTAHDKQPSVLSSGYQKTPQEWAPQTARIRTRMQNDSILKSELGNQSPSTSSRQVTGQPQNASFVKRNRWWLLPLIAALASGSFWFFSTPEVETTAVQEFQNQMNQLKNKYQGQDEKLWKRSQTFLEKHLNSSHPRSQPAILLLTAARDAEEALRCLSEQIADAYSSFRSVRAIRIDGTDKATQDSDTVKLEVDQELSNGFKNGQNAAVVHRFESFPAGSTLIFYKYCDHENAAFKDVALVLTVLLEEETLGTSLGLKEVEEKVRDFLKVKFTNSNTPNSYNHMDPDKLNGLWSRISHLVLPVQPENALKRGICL

[10] = biological target: Alpha-bungarotoxin (Bungarus multicinctus) (UniProt P60615); experiment: alpha-bungarotoxin binders on microarray, profiling panel, artefact control for SMM control protein annotation, biochemical, small-molecule microarray, Alexa647 label, 635/667 nm fluorescence (AID 1117); settings: alpha-BTX-A647 binding fluorescence, higher = more signal
Sequence of Alpha-bungarotoxin (Bungarus multicinctus) (P60615 whole entry, looked up): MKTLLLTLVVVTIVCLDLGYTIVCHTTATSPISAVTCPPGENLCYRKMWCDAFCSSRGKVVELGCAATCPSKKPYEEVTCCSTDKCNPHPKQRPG

Albumin (Bos taurus) = Albumin (Bos taurus) (UniProt P02769); experiment: bovine serum albumin binders on microarray, profiling panel, artefact control for SMM control protein annotation, biochemical, small-molecule microarray, Alexa647 label, 635/667 nm fluorescence (AID 1118); settings: BSA-A647 binding, fluorescence 635 nm, higher = more signal;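 also: score merges 667 nm emission intensity and signal-to-noise per printed compound spot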
Sequence of Albumin (Bos taurus) (P02769 whole entry, looked up): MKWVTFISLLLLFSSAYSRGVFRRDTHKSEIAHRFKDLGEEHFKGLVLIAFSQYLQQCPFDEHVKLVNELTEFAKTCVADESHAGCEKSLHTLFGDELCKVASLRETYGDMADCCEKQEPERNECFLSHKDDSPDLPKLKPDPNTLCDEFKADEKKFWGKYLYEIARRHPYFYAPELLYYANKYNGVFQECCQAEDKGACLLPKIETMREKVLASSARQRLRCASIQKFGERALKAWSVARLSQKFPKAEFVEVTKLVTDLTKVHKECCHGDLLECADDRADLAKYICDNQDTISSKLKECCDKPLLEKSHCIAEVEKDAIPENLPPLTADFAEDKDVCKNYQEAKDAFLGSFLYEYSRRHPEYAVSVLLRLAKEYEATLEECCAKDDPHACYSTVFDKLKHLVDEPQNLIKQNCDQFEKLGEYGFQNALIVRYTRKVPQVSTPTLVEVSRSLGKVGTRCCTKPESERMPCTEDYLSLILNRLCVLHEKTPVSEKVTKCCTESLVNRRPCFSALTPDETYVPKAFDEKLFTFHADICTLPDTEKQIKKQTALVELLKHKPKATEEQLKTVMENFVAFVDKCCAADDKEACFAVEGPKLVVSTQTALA

[11] = small-molecule microarray binders of probe aXIP, primary screen, biochemical, NeuroSMM set, 635/667 nm fluorescence (AID 1119); settings: higher = more signal, called active from +8 up or from −8 down;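 also: probe is the protein aXip251-270 applied at 1 µg/mL to compound-printed slides; binding of probe to printed compounds measured as 667 nm fluorescence plus signal to noise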
[12] = small-molecule binders of probe aNOTCH3, primary screen, biochemical, small-molecule microarray, 635/667 nm fluorescence (AID 1120); settings: higher = more signal;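 also: probe is a biotin-tagged antibody raised against NOTCH3 rather than NOTCH3 protein; score merges spot fluorescence near 667 nm with spot signal to noise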
[13] = small-molecule binders of probe aNOTCH2, primary screen, biochemical, small-molecule microarray, 635/667 nm fluorescence (AID 1121); settings: higher = more signal;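 also: score merges feature fluorescence read at 667 nm with its signal to noise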
[14] = biological target: Carbonic anhydrase 2 (Homo sapiens) (UniProt P00918); experiment: CAII small-molecule binders, profiling panel, biochemical, small-molecule microarray, Alexa647-labelled CAII (AID 1122); settings: CAII-A647 binding fluorescence, higher = more signal
[15] = COS7 lysate on small-molecule microarray, probe aHis, 635 nm (AID 1123); settings: COS7 cell lysate, fluorescence, higher = more signal;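 also: z-score combines 667nm fluorescence intensity with signal-to-noise per printed compound spot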
[16] = compound binding in COS7 lysate, probe aLAP1, primary screen, cell lysate, small-molecule microarray (AID 1124); settings: probe aLAP1, fluorescence, higher = more signal;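 also: lysate comes from COS7 cells expressing LAP1 and is applied at 0.3 µg/mL; score merges spot fluorescence near 667 nm with signal-to-noise over triplicate slides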
Sam68 (KHDRBS1) = experiment: Sam68 small-molecule binders, primary screen, biochemical, small-molecule microarray, 635 nm fluorescence (AID 1125); settings: small-molecule microarray binding, higher = more signal;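 also: score merges 667 nm channel intensity with signal to noise over triplicate slides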
[17] = system: Chordin-like protein 2 (CHRDL2); experiment: CHRDL2 small-molecule binders, primary screen, biochemical, small-molecule microarray, 635 nm fluorescence (AID 1126); settings: small-molecule microarray binding, fluorescence 635 nm; higher = more signal;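 also: printed compound slides probed with Chrdl2 protein at 4 µg/mL for 1 h at 4 C; score merges 667 nm emission intensity with signal to noise over three replicate slides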
[18] = biological target: Concanavalin-A (Canavalia ensiformis) (UniProt P02866); experiment: ConA small-molecule binders, primary screen, artefact control for SMM control protein annotation, biochemical, small-molecule microarray, Alexa647 label, 635 nm (AID 1127); settings: ConA-A647 binding fluorescence, higher = more signal;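 also: z combines 667 nm emission intensity with signal-to-noise across three replicate slides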
Sequence of Concanavalin-A (Canavalia ensiformis) (P02866 whole entry, looked up): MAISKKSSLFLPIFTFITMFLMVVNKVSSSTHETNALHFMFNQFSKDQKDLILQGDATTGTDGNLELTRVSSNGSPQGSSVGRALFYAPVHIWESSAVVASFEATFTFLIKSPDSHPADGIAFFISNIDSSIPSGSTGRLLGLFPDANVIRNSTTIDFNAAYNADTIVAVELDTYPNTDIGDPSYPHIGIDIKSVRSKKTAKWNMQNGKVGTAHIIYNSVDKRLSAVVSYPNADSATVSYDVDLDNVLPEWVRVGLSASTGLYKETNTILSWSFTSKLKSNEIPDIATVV

SMILES | composite z-score [1] | z-score [2] | composite z-score [3] | composite z-score [4] | composite z-score [5] | composite z-score [6] | composite z-score [7] | composite z-score [8] | composite z-score [9] | composite z-score [10] | composite z-score (Albumin (Bos taurus)) | composite Z-score [11] | composite z-score [12] | composite z-score [13] | composite z-score [14] | composite z-score [15] | composite z-score [16] | composite z-score (Sam68 (KHDRBS1)) | composite z-score [17] | composite z-score [18]
CC(C)C(=C=CC[C@H](O)c1ccccc1OCCO)C[C@H](O)COCc1ccccc1 | 0.257 | -1.88 | -0.274 | 0.444 | -0.457 | -0.128 | -0.0681 | -0.391 | -0.251 | 0.257 | 0.435 | -0.392 (inactive) | -0.122 | -0.172 | 0.736 | 1.08 | 0.565 | 0.24 | -0.163 | 0.377
O=C1C2C=CC(C(O)C3CCCCC3)N(n3cnnc3)C2C(=O)N1Cc1ccccc1 (stereo not given) | 1.45 | -0.911 | -0.0665 | 0.879 | -0.195 | 0.0914 | -0.0064 | 1.07 | 0.598 | 0.496 | 0.835 | 0.288 (inactive) | 0.341 | -0.0527 | 0.597 | 2.23 | 0.343 | 1.29 | -0.0651 | 0.698
COc1ccccc1CN1C(=O)c2ccccc2[C@](Cc2ccccc2I)(C(=O)NCC(C)C)[C@@H]1c1ccc(CO)cc1 | -0.237 | -0.921 | -1.25 | -0.313 | -0.18 | -0.0529 | -0.0243 | 0.215 | 0.078 | 0.237 | -0.133 | 0.688 (inactive) | -0.0693 | -0.0241 | 0.542 | 1.97 | 0.675 | 0.781 | -0.483 | 0.792
O=C(NCC(O)CO)[C@@]1(CCS(=O)(=O)c2ccccc2)N=C(c2ccc(OCCCO)cc2)O[C@H]1c1ccccc1 (stereo not given in full) | 1.47 | 0.0294 | -1.15 | 1.51 | 1.14 | 0.0676 | 0.181 | 0.0574 | 2.55 | 3.32 | 0.905 | 1.06 (inactive) | 0.177 | 0.137 | 0.555 | 3.17 | 1.11 | 1.22 | 0.106 | 0.0968
C=CCC(OC(C)=O)[C@@H]1[C@@H](N(Cc2cccc3ccccc23)C(=O)Cc2ccc(OC)cc2)c2cc(OCCCO)ccc2N1C(=O)Cc1ccc2ccccc2c1 (stereo not given in full) | 0.415 | 0.24 | -0.102 | 0.0895 | 0.316 | -0.216 | -0.138 | -0.308 | -0.0234 | 0.14 | -0.0328 | 0.181 (inactive) | -0.0584 | -0.159 | 0.0435 | 1.17 | 0.078 | -0.0489 | 0.116 | -0.154
CN(C)CCCC[C@@H]1NC(=O)[C@@H]2C[C@H](C(=O)NCCCCCN)[C@H](c3cccc(OCCO)c3)N2C1=O | 1.11 | 0.663 | 0.64 | 1.77 | 0.717 | -0.174 | -0.16 | -0.301 | 1.05 | 0.293 | 0.49 | 0.932 (inactive) | 0.423 | -0.14 | 0.727 | 0.482 | 1.27 | 1.33 | 0.495 | 1.21
OCCCC1=CC(c2ccc(CN3CCCC3)cc2)N(Cc2cccc(OC(F)(F)F)c2)CC1 (stereo not given) | -0.526 | -4.72 | -0.103 | -0.197 | 0.769 | -0.096 | -0.0769 | -0.0898 | 0.779 | -0.371 | 0.465 | 0.451 (inactive) | 0.0642 | -0.0907 | -0.0985 | 0.251 | -0.309 | -0.0506 | 0.248 | -0.796
C=CCOC(=O)[C@H]1[C@@H]2C(=O)O[C@@H](c3ccccc3)[C@@H](c3ccccc3)N2[C@@H](c2ccc(OCCOC(=O)[C@@H]3C[C@@H]4C(=O)N[C@@H](CCCC[N+](C)(C)C)C(=O)N4[C@@H]3c3ccc(O)cc3)cc2)[C@]12C(=O)Nc1ccc(I)cc12 | 1.41 | -2.84 | 0.668 | 0.167 | -0.49 | 0.0324 | 0.203 | 1.06 | 1.84 | 0.74 | -0.691 | 0.61 (inactive) | -0.0647 | -0.0267 | 0.572 | 1.28 | 0.517 | 1.29 | 1.14 | 1.03
COC(=O)[C@@]1(Cc2ccc(OC)cc2)[C@H]2c3cc(C(=O)N4CCCC4)n(Cc4c(CO)[nH]cc(C)c4=O)c3C[C@H]2CN1C(=O)c1ccccc1 | -0.78 | -1.4 | -0.181 | 2.05 | 0.593 | 0.0328 | -0.156 | 0.947 | 2.32 | 0.12 | 1.01 | -0.438 (inactive) | 0.0296 | 0.257 | 0.751 | 3.24 | 1.32 | 0.332 | -0.184 | 0.393
CCOC(=O)C1=CC[C@@H](c2ccc(OC)cc2)N(S(=O)(=O)c2ccc(C)cc2)[C@H]1CC | 1.18 | -2.44 | 0.349 | 1.84 | 0.436 | 0.0438 | -0.221 | 1.48 | 0.482 | 1 | 0.894 | -0.0608 (inactive) | 0.164 | 0.0684 | 0.579 | 1.85 | 0.133 | 1.33 | -0.483 | 1.07
CN1C(=O)C2C(C1=O)C1C=C(c3ccc(CO)cc3)C2C(C2CC2)N1C (stereo not given) | 0.208 | 0.203 | 0.0075 | 0.0024 | 0.103 | -0.0664 | -0.138 | -0.0606 | 0.149 | 0.219 | 0.876 | 0.111 (inactive) | -0.0947 | -0.0859 | 0.431 | -0.415 | -0.0324 | 0.164 | 0.0323 | 0.0875
